Sampled rows, rich in hits. Any-hit rate of the full collection: about 2.4%.
D2 antagonist = antagonizes the human D2 dopamine receptor. inhibition, % at 10 µM. 2% of 340,000 active. AID 485344. HEK293 TREx D2 cells, calcium flux, dopamine EC80; in the data active means inhibition above about 30%; inactive means below that, where a call was filed; further: 0% is about no effect
Target sequence (P14416 whole entry, looked up): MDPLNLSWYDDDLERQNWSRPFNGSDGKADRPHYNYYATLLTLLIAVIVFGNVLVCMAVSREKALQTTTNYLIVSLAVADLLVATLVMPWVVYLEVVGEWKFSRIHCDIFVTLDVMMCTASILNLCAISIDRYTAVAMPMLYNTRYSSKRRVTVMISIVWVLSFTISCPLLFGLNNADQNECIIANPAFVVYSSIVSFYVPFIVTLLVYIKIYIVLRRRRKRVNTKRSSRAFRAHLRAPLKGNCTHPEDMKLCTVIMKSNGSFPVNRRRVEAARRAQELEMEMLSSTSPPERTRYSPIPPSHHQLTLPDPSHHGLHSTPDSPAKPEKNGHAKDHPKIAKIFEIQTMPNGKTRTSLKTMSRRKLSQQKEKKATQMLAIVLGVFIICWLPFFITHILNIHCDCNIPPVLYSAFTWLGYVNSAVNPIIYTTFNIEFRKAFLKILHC
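Antagonism is scored as inhibition of an EC80 dopamine-evoked calcium signal in a force-coupled, tetracycline-inducible HEK293 T-REx D2 line, with compound present 180 s before agonist.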
D2 ag-1 = agonists of human D2 dopamine receptor (beta-arrestin); P14416; DiscoveRx PathHunter D2 beta-arrestin, luminescence, 90 min; 100% = 57 uM dopamine signal; 0.084% of 360,000 active; activation, % (test concentration not listed); in the data active means activation above about 40%; inconclusive means between about 15% and that limit
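DiscoveRx PathHunter D2 beta-arrestin cells (2,100/well) attached overnight, then compound-stimulated 90 min at 37 C in HBSS/10 mM HEPES/0.1% Tween-20 buffer; beta-galactosidase complementation read by luminescence after 1 h at ambient temperature. Dopamine 57 uM final (EC100) as control.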
D2 PAM-1 = potentiates the human D2 dopamine receptor allosterically | P14416 | DiscoveRx D2 beta-arrestin cells, luminescence, 90 min; 100% = 57 uM dopamine signal | potentiation, % (no concentration beside the values) | 0.23% of 360,000 active | AID 624464; in the data active means potentiation above about 50%; inconclusive means mostly about 30% to 49%
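PathHunter D2 cells, attached overnight at 37 deg C, received compound in DMSO plus dopamine at EC20 (50 nM final) for 90 min at 37 deg C. Beta-arrestin recruitment was read as luminescence after 1 h with detection reagent at ambient temperature.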
D2 ag-2 = agonists of human D2 dopamine receptor; activation, % at 2 µM; 0.53% of 340,000 active; HEK293 T-REx D2 cells, calcium flux agonist mode; AID 485358;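 active means activation over 3 SD above normal in the single-dose calcium agonist read, cut at about 30% in these data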; further: 0% is about no effect
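Tetracycline-induced HEK293 Trex cells with D2 receptor force-coupled to calcium signaling, plated overnight at 30 C and loaded with no-wash calcium dye. Calcium flux read kinetically for 180 s after compound addition; responses flag agonists.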
D2 PAM-2 = positive allosteric modulators of human D2 dopamine receptor; P14416; HEK293 T-REx D2, calcium flux, EC20 dopamine potentiation; potentiation, % at 10 µM; 0.34% of 340,000 active; AID 485347;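 active means potentiation over 3 SD above the plate norm, cut at about 30% in these data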; further: 0% is about no effect
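Potentiation of an EC20 dopamine calcium response is measured in a force-coupled, tetracycline-inducible Hek293 Trex D2 line. Compound-only kinetic reads over 180 s flag agonists before dopamine addition.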
Numbers without * were called inactive; ? = inconclusive; . = no result shown.

SMILES | D2 antagonist | D2 ag-1 | D2 PAM-1 | D2 ag-2 | D2 PAM-2
COc1ccc(/C=C2/N=C(SCC(=O)Nc3cc(C)on3)N(c3ccccc3)C2=O)cc1 | 32* | 0 | 7 | -1 | 1
Cc1cc(NC(=O)CSc2nc(C(C)C)nc3sc(C)c(C)c23)no1 | 35* | 7 | 3 | 0 | 6
COc1cccc(-c2nc(SCC(=O)NCC3CCCO3)c(-c3ccc(Cl)cc3)[nH]2)c1 (stereo unspecified) | . | . | . | 3 | -22
O=C(OCn1nnc2ccccc2c1=O)c1cc2ccccc2o1 | 69* | 0 | -5 | 1 | 8
CN(c1ccc(C(=O)Nc2ccc(CC#N)cc2)cc1)S(C)(=O)=O | 41* | -3 | 0 | 0 | 4
CC(=O)Oc1ccc(Oc2ccc(-c3noc(C)n3)cc2)cc1 | 18 | 1 | -15 | 0 | 33*
NNC(=O)c1sc2cc(C(F)(F)F)cnc2c1-c1ccccn1 | -6 | 4 | -4 | 0 | -7
C=CCn1c(SCc2ccc(C(=O)NCCO)cc2)nc2sc(C)c(C)c2c1=O | 1 | -2 | 3 | -1 | 31*
O=C(Nc1ccccc1)NC1CCN(Cc2c(F)cccc2Cl)CC1 | -13 | 2 | -22 | -1 | -21
CN(C)CCNc1ncnc2oc(-c3ccccc3)c(-c3ccccc3)c12 | -3 | -8 | -16 | 0 | -11
Nc1ccc2nc3c(=O)n(CCc4ccccc4)c(=O)[nH]c3nc2c1 | -45 | 6 | 27 | 95* | -11
CCc1ccccc1NC(=O)NC1CCCCC1 | . | -2 | -28 | . | .
O=C(COC(=O)c1ccccc1)c1ccc(S(=O)(=O)N2CCCCC2)cc1 | -3 | -6 | 1 | 0 | 10
CCOc1ccc(-n2c(Cc3cc(=O)[nH]c(=O)[nH]3)nnc2SCC)cc1 | 40* | -4 | -11 | 0 | -2
C=CCc1cccc2cc(C(=O)NCCc3c(C)[nH]c4c(C)cccc34)c(=O)oc12 | . | . | . | 0 | -4
O=C(CSCc1ccc(Cl)cc1)NN=C1CCCC1 | -8 | 2 | -13 | 0 | 15
CCCc1cc(=O)[nH]c(SCC(=O)N2c3ccccc3CC2C)n1 (stereo unspecified) | . | 2 | 10 | . | .
OC[C@@H]1CN(Cc2ccncc2)C[C@H](n2cnc3c(NC4CCCC4)ncnc32)O1 | . | -1 | -5 | . | .
CCOC(=O)Cn1cnc2c(nnn2-c2cccc(OC)c2)c1=O | 8 | -6 | 5 | 0 | 1
O=C(NC1CCCC1)c1sc(=S)n2c1[nH]c(=O)c1ccccc12 | 9 | -1 | -14 | 4 | -3
N#Cc1cc2ccccc2nc1SCc1cccnc1 | 30* | 4 | -9 | 0 | -7
CC(C)OCCCNC(=O)c1ccc(CN2CCc3ccccc3C2)cc1 | 44* | -6 | -25 | 0 | -21
COc1cc2[nH]cc(C(=O)NCCc3ccccc3)c(=O)c2cc1OC | -16 | 3 | -3 | -2 | 39*
CCOc1ccccc1C(=O)NC(C)c1ccc2c(c1)OCO2 (stereo unspecified) | 40* | -1 | -2 | 0 | 0
N#Cc1nc(COc2ccccc2Cl)oc1NCc1ccc(F)cc1 | 3 | -1 | -8 | 0 | -5
SMILES | D2 antagonist | D2 ag-1 | D2 PAM-1 | D2 ag-2 | D2 PAM-2
O=C(c1ccco1)N1CCN(Cc2ccc(F)cc2)CC1 | 58* | 44* | ? | 81* | -17
O=C(OCC(=O)N1CCN(C(=O)c2ccco2)CC1)c1cncc(Br)c1 | -33 | -1 | -2 | 0 | 6
Cc1ccc(-c2cnc(C(O)c3ccc(C)cc3)[nH]2)cc1 (stereo unspecified) | . | -4 | -16 | . | .
COCCCn1c(N)c(-c2nc3ccccc3n2C)c2nc3ccccc3nc21 | 14 | 0 | -4 | 39* | -10
O=C(COC(=O)C1=NN(c2ccccc2)C(=O)CC1)NCc1ccccc1Cl | 32* | -3 | 13 | -1 | -5
COc1ccc(OC)c(C2=NOC(C(=O)NCc3cccnc3)C2)c1 (stereo unspecified) | -17 | -1 | -2 | 0 | 3
O=C(C1CCC(C(=O)N2CCc3ccccc32)CC1)N1CCc2ccccc21 (stereo unspecified) | -3 | -1 | -3 | 7 | -30
CCN1CCN(C(c2cccc(F)c2)c2c(O)cc(C)n(Cc3ccco3)c2=O)CC1 (stereo unspecified) | . | . | . | -1 | -5
Cc1cc(NCc2ccccc2Cl)n2cnnc2n1 | . | . | . | 1 | 2
CC(=O)NCC1CCCN(Cc2cn(-c3ccccc3)nc2-c2ccc3c(c2)OCO3)C1 (stereo unspecified) | -13 | 1 | -13 | 0 | -21
CCOc1ccccc1C(O)C1=CC(=O)c2ccccc2C1=O (stereo unspecified) | . | 1 | 58* | . | .
Cc1oc2cc(O)ccc2c(=O)c1Oc1ccccc1Br | 37* | -3 | 2 | -2 | -6
CN1CC[n+]2c(CN3C(=O)c4ccccc4C3=O)csc21 | 45* | -1 | -3 | 1 | 3
Cc1ccc(NC(=O)Cn2c(=O)n(Cc3ccco3)c(=O)c3sc4ccccc4c32)c(C)c1 | . | . | . | 0 | 4
CCOC(CNC(=O)c1cc(C)nn1-c1ccccc1)OCC | 19 | 2 | -6 | 0 | 3
Cc1ccc(C)c(NC(=O)CN(C)C(=O)c2ccc3c(=O)n4c(nc3c2)CCC4)c1 | 33* | -1 | -29 | 0 | -27
O=C(NCCNC(=O)c1cccnc1)c1ccc(Br)cc1 | -7 | -4 | -4 | 1 | 3
CC1(C)Cc2c(c(N3CCOCC3)nc3sc(C#N)c(N)c23)CS1 | 38* | -3 | 3 | 0 | 14
CCOC(=O)C1CCN(C(=O)Cn2nc(C)n3c(cc4c(OC)cccc43)c2=O)CC1 | . | . | . | . | -16
COc1cccc(OC)c1C(=O)OCC(=O)N1CC(C)CC(C)C1 (stereo unspecified) | 32* | -1 | -14 | 0 | 1
Cc1ccc(C)c(C(=O)COC(=O)c2ccccc2N2C(=O)C3C4CCC(C4)C3C2=O)c1 (stereo unspecified) | -18 | 0 | 2 | 0 | 41*
CN1CCN(c2nc(-c3cccs3)cc(C(F)(F)F)n2)CC1 | 32* | -1 | -23 | -1 | -15
Nc1cc(C(F)(F)F)ccc1-n1cccc1 | 39* | 0 | 1 | 0 | -9
CS(=O)(=O)c1ccc(Cl)c(NC(=O)CCN2C(=O)C3CC=CCC3C2=O)c1 (stereo unspecified) | -3 | -1 | 0 | 0 | 6
Cc1ccc(NC(=O)CSc2nnc(C)n3c2cc2sccc23)c(C)c1 | . | . | . | 0 | 3
CC(=O)N1CCN(Cc2nc3cc([N+](=O)[O-])ccc3n2C)CC1 | . | 0 | -6 | . | .
CC(C)Cc1ccccc1O | -4 | . | . | 0 | -6
O=C(NCCCN1CCN(c2cccc(Cl)c2)CC1)c1ccc(N2CCCC2=O)cc1 | -14 | 3 | -2 | 0 | -2
